Values joined by “and” are separate entries in the source; they are usually repeats but may differ in a detail not shown here. Identical values can stand only once. Inconclusive results are not listed. Where a structure was tested more than once in an assay, its records may differ in their call. Active and inactive are the calls of the source. Unless noted, the call rests on the fitted dose curve; in most records, active means well fitted curve in the direction sought with a large enough effect in the repeat runs; inconclusive means weak or mixed curves; inactive means no such curve, though single readings can be large; an effect the other way counts as inactive or inconclusive.
What was measured:
[1] = target: Thyrotropin-releasing hormone receptor (Homo sapiens) (UniProt P34981); assay: qHTS assay to identify small molecule agonists of the thyrotropin-releasing hormone receptor (TRHR) signaling pathway (AID 1346891; calls by dose curve;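 further: HEK293 cells expressing TRHR with calcium dye readout; series mostly up to about 58 µM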)
Procedure, shortened: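 In 1536-format, 1500 TRHR-Hek293 cells per well grew 18 h, took up calcium dye for 2 h at 37 °C, received compound, and were read kinetically; 15-point titrations, triplicates.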

[2] = Human pregnane X receptor (PXR) small molecule agonists, qHTS cell viability counter screen (AID 1346977); further: nearly all actives have a fitted effect of over 50% in size
Procedure, shortened: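 Readout is CellTiter-Fluor fluorescence from PXR-Luc HepG2 cells. Plated cells rested 5hr, then were treated with compounds for 24hr at 37C and 5% CO2, with reagent present during the last hour.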

[3] = Caspase-3/7 induction in HepG2 cells by small molecules, qHTS assay (AID 1346978); further: nearly all actives have a fitted effect of over 15% in size
Procedure, shortened: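 Wild-type HepG2 cells (2,000/well) were settled 5 h at 37 C, 5% CO2, then exposed to compounds in DMSO for 17 h. Caspase-3/7 activity was read by luminescence 30 min after adding Caspase-Glo 3/7 reagent at room temperature.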

[4] = Caspase-3/7 induction in CHO-K1 cells by small molecules, qHTS assay (AID 1346980); further: nearly all actives have a fitted effect of over 15% in size
Procedure, shortened: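 Wild-type cells were seeded at 1,500 per well and settled 5 hr at 37 C, 5% CO2, then exposed to DMSO-dissolved compounds for 17 hr. Caspase-Glo 3/7 reagent was added, and luminescence was read after 30min at room temperature.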

[5] = Caspase-3/7 induction in HepG2 cells by small molecules, qHTS cell viability counter screen (AID 1346981); further: nearly all actives have a fitted effect of over 30% in size; further: potency means the concentration at half of the fitted maximal effect
Procedure, shortened: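 In this quantitative HTS counter screen, compounds delivered in DMSO were left on unmodified HepG2 cells for 16 hr at 37 C. Viability was then determined fluorometrically with CellTiter-Fluor, in parallel with caspase-3/7 induction in the same wells.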

[6] = target: Nuclear receptor subfamily 1 group I member 2 (Homo sapiens) (UniProt O75469); assay: Human pregnane X receptor (PXR) small molecule agonists, qHTS assay (AID 1346982); further: nearly all actives have a fitted effect of over 35% in size; further: potency means the concentration at half of the fitted maximal effect
Procedure, shortened: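 Reporter HepG2 cells expressing PXR-Luc are cultured in charcoal-stripped FBS (5%), treated with compounds for 24 hr at 37 C, and assayed by ONE-Glo luminescence after 30 min at room temperature.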

[7] = target: Cytochrome P450 2D6 (Homo sapiens) (UniProt P10635); assay: Cytochrome P450 Family 2 Subfamily D Member 6 (CYP2D6) small molecule antagonists: luciferase reporter qHTS assay (AID 1671196); further: nearly all actives have a fitted effect of over 50% in size; further: potency means the concentration at half of the fitted maximal effect
Procedure, shortened: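 Test chemicals meet CYP2D6 plus proluciferin substrate (10 min, RT); NADPH regenerating solution then drives turnover for 1 h. Detection reagent halts the reaction; luminescence measured after 20 min.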

[8] = target: Cytochrome P450 2C19 (Homo sapiens) (UniProt P33261); assay: Cytochrome P450 Family 2 Subfamily C Member 19 (CYP2C19) small molecule antagonists: luciferase reporter qHTS assay (AID 1671197); further: nearly all actives have a fitted effect of over 65% in size; further: potency means the concentration at half of the fitted maximal effect
Procedure, shortened: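 Relative luminescence units recorded 20 min after the detection reagent stopped a 1 h, 37C CYP2C19 reaction on proluciferin substrate, which was started by NADPH regeneration following 10 min room-temperature compound preincubation; ketoconazole positive control.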

[9] = target: Cytochrome P450 2C9 (Homo sapiens) (UniProt P11712); assay: Cytochrome P450 Family 2 Subfamily C Member 9 (CYP2C9) small molecule antagonists: luciferase reporter qHTS assay (AID 1671198); further: nearly all actives have a fitted effect of over 50% in size; further: potency means the concentration at half of the fitted maximal effect
Procedure, shortened: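 CYP2C9 activity was measured with a P450-Glo proluciferin substrate. Enzyme–substrate mix was held with compound for 10 min at room temperature, then NADPH regeneration solution was added for 1 h at 37C. Luciferin product was read as luminescence.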

[10] = target: Cytochrome P450 1A2 (Homo sapiens) (UniProt P05177); assay: Cytochrome P450 Family 1 Subfamily A Member 2 (CYP1A2) small molecule antagonists: luciferase reporter qHTS assay (AID 1671199); further: nearly all actives have a fitted effect of over 50% in size; further: potency means the concentration at half of the fitted maximal effect
Procedure, shortened: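 Steps: enzyme-substrate mix dispensed; test compounds and furafylline control pinned in; 10 min room temperature; NADPH regeneration solution added, 1 h; reaction stopped with luciferin detection reagent; luminescence read after 20 min.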

[11] = target: Voltage-gated inwardly rectifying potassium channel KCNH2 (Homo sapiens) (UniProt Q12809); assay: Human Ether-a-go-go-Related Gene (hERG) channel small molecule antagonists: fluorescence cell-based qHTS assay (AID 1671200)
Procedure, shortened: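 Measured: Tl+ flux via fluorescence (480/540 nm) in hERG-expressing U2OS cells after 1 h dye loading at room temperature.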

[12] = target: Cytochrome P450 3A4 (Homo sapiens) (UniProt P08684); assay: Cytochrome P450 Family 3 Subfamily A Member 4 (CYP3A4) small molecule antagonists: luciferase reporter qHTS assay (AID 1671201)
Procedure, shortened: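 Setup: enzyme-substrate mix, compound pin transfer, 10 min RT. Reaction: NADPH regeneration solution, 1 h RT. Readout: detection reagent stops turnover, luminescence measured after 20 min, expressed in relative luminescence units.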

[13] = Caspase-3/7 induction in CHO-K1 cells by small molecules, qHTS cell viability counter screen (AID 1346979); further: nearly all actives have a fitted effect of over 35% in size; further: potency means the concentration at half of the fitted maximal effect
Procedure, shortened: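 To flag cytotoxic compounds, treated CHO-K1 wild-type cells were given CellTiter-Fluor at 16hr and read fluorescently after 1hr at 37C; the caspase-3/7 luminescence was measured in these same wells.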

[14] = target: Nuclear receptor subfamily 1 group I member 2 (Rattus norvegicus) (UniProt Q9R1A7); assay: Rat pregnane X receptor (rPXR) activation by small molecules, qHTS assay (AID 1346983); conditions: rPXR luciferase reporter cells, One-Glo luminescence, 24 h; stronger effect = higher value; further: nearly all actives have a fitted effect of over 20% in size
Procedure, shortened: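 Cell-based rPXR luciferase reporter assay, 2,000 cells per well, rested 5hr at 37 C before compound addition in DMSO, then 24 hr at 37 C. One-Glo reagent was added and luminescence read after 30 min at room temperature.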

[15] = target: Nuclear receptor subfamily 1 group I member 2 (Homo sapiens) (UniProt O75469); assay: CYP3A4 induction through human pregnane X receptor (PXR) by small molecules, qHTS assay (AID 1346984); further: nearly all actives have a fitted effect of over 40% in size
Procedure, shortened: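 Induction measured in HepG2-based DPX-2 cells co-expressing human PXR and a CYP3A4 promoter-driven luciferase. After a 24-hour compound exposure, cells received CYP3A4 luciferin substrate at 3uM final for 3 hours, and light output was then recorded.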

[16] = target: Nuclear receptor subfamily 1 group I member 2 (Homo sapiens) (UniProt O75469); assay: Human pregnane X receptor (PXR) activation by small molecules, qHTS assay (AID 1346985); further: nearly all actives have a fitted effect of over 40% in size
Procedure, shortened: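 DPX-2 cells (HepG2 co-transfected with a PXR response element and a CYP3A4-promoter luciferase construct) were seeded at 2,000 per well, rested 5 hr at 37C, then exposed to DMSO-dissolved compounds for 24 hr. Activation was read as luciferase luminescence.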
On the % scale 0 is the no-effect control and ±100 the full control effect.

Thyrotropin-releasing hormone receptor (Homo sapiens), sequence (P34981 whole entry, looked up): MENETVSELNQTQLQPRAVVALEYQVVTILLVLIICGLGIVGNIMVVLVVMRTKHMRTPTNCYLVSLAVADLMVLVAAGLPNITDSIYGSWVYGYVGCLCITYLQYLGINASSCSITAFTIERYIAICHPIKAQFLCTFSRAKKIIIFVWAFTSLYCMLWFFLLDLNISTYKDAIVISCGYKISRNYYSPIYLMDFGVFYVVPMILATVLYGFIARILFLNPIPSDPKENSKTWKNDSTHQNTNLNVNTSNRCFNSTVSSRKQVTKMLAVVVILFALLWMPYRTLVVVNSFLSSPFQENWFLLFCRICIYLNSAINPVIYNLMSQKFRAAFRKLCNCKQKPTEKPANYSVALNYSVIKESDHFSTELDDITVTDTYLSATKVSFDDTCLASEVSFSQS
Cytochrome P450 3A4 (Homo sapiens), sequence (P08684 whole entry, looked up): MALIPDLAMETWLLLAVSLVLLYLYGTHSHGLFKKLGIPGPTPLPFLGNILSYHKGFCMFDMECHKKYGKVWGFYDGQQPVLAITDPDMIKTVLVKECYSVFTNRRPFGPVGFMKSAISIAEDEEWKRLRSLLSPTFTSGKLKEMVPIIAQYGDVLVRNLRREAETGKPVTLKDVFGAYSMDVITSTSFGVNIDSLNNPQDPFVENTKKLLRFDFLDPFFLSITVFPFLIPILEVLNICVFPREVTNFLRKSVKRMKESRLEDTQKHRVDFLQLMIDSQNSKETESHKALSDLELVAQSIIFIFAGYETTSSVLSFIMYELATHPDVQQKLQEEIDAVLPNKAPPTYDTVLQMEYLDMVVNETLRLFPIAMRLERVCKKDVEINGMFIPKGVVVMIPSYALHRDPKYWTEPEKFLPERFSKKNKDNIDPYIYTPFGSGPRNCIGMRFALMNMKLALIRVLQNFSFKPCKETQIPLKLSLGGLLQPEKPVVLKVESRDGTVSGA
Nuclear receptor subfamily 1 group I member 2 (Homo sapiens), sequence (O75469 whole entry, looked up): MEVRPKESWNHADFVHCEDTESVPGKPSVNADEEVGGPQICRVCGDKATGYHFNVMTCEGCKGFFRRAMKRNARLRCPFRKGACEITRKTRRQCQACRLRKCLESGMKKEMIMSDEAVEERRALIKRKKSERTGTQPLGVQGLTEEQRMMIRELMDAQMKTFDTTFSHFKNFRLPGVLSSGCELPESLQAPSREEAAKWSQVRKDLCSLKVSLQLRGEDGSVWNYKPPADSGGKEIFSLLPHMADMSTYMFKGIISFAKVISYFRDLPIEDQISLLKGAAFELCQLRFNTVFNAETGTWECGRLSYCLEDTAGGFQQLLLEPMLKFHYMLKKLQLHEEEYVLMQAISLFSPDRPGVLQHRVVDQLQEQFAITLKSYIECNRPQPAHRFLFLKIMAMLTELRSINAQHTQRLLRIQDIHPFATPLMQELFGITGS
Cytochrome P450 2C19 (Homo sapiens), sequence (P33261 whole entry, looked up): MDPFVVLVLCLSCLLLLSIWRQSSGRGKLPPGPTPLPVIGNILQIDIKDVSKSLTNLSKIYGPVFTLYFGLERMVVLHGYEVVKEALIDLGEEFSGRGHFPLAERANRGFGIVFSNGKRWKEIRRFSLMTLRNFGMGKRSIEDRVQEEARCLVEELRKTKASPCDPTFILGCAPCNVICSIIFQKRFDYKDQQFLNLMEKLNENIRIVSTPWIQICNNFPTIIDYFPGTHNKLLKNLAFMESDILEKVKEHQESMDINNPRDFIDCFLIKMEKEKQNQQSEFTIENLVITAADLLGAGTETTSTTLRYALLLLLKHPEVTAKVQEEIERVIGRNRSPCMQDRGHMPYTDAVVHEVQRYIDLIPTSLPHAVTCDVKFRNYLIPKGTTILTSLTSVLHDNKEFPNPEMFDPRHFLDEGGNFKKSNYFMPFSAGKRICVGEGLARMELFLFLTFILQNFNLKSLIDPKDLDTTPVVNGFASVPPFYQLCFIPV
Nuclear receptor subfamily 1 group I member 2 (Rattus norvegicus), sequence (Q9R1A7 whole entry, looked up): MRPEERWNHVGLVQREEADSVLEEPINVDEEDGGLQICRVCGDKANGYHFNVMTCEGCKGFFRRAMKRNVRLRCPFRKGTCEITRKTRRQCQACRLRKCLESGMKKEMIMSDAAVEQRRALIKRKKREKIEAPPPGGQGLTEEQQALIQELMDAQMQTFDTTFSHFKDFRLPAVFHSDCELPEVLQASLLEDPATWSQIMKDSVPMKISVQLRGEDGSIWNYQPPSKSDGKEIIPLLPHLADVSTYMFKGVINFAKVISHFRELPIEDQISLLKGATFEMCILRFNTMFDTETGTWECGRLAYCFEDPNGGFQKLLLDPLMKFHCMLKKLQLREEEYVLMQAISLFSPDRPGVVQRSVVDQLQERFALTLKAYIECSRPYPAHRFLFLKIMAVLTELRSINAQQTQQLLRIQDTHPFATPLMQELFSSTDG
Cytochrome P450 2D6 (Homo sapiens), sequence (P10635 whole entry, looked up): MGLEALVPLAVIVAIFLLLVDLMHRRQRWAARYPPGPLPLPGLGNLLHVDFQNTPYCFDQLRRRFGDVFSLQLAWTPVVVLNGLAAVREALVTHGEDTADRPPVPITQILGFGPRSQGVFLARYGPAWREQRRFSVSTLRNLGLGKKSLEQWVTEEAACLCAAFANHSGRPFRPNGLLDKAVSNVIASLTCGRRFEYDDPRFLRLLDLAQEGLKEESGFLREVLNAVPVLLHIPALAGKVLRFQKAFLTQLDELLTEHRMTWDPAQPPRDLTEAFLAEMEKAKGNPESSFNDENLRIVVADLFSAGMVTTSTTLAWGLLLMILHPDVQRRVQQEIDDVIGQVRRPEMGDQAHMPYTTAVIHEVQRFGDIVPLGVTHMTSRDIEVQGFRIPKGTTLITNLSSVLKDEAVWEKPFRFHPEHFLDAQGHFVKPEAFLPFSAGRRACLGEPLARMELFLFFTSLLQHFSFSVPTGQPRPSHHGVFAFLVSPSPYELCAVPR
Cytochrome P450 2C9 (Homo sapiens), sequence (P11712 whole entry, looked up): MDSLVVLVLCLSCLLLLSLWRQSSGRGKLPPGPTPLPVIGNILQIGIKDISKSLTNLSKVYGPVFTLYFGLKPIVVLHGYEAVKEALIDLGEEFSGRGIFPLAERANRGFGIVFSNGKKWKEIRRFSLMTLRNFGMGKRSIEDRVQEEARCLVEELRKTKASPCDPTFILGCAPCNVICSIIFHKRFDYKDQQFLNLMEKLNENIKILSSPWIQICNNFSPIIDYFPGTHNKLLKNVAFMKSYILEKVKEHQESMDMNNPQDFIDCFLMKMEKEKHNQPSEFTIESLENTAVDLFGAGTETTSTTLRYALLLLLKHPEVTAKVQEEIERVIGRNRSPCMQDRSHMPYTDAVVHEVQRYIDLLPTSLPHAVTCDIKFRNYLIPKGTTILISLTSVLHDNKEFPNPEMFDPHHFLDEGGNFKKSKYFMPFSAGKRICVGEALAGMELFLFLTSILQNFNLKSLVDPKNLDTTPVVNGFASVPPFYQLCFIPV
Cytochrome P450 1A2 (Homo sapiens), sequence (P05177 whole entry, looked up): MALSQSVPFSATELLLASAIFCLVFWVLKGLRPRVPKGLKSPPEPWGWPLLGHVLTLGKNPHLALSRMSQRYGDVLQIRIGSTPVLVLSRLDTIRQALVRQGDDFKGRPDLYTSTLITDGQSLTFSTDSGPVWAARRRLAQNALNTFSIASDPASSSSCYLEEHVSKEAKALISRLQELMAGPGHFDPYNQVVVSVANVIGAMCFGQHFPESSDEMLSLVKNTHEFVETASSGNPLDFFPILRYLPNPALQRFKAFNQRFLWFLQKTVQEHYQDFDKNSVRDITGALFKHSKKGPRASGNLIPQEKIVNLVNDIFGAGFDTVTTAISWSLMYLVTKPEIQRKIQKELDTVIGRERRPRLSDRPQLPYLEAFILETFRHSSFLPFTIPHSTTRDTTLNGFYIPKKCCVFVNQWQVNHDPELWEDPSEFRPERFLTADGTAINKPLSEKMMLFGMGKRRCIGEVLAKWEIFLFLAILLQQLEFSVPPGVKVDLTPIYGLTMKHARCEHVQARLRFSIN
Voltage-gated inwardly rectifying potassium channel KCNH2 (Homo sapiens), sequence (Q12809 whole entry, looked up): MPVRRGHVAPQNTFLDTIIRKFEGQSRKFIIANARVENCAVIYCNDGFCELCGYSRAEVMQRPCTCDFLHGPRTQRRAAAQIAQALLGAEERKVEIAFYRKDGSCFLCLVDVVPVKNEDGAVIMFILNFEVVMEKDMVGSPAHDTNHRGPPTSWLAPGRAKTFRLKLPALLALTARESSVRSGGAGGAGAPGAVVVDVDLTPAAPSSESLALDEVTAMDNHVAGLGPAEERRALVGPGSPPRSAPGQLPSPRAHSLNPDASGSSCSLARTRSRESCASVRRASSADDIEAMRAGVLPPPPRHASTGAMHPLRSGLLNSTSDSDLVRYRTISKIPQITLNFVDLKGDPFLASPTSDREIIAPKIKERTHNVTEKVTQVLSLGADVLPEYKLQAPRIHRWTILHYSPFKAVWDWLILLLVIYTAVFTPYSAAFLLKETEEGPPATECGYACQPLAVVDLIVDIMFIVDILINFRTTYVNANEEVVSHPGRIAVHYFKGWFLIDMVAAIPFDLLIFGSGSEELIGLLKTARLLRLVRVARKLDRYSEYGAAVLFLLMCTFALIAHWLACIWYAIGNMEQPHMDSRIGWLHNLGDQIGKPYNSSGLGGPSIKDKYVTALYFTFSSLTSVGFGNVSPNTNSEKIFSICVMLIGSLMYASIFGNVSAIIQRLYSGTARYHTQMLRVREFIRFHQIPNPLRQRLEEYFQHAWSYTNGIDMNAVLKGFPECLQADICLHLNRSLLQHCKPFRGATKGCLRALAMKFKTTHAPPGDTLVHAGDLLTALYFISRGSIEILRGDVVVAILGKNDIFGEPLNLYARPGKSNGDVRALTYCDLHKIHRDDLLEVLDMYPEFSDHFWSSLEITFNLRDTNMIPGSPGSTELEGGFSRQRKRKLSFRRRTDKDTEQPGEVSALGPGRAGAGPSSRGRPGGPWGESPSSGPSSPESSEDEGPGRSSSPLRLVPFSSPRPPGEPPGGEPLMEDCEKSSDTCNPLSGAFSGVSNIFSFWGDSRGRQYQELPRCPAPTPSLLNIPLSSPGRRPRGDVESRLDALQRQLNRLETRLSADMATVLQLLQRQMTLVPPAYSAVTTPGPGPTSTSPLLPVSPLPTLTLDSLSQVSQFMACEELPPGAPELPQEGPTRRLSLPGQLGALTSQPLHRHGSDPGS

CCO[Si](CCC#N)(OCC)OCC
inactive: outcome [1] | Potency [2] | Potency [3] | outcome [4] | Potency [5] | Potency [6] | Potency [7] | Potency [8] | Potency [9] | Potency [10] | Potency [11] | Potency [12]

CCCCCCO
inactive: outcome [1] | Potency [2] | Potency [3] | Potency [13] | outcome [4] | Potency [5] | Potency [6] | Potency [7] | Potency [8] | Potency [9] | Potency [10] | Potency [11] | Potency [12]

Cc1ccc([N+](=O)[O-])cc1S(=O)(=O)O
active: Potency [7] 39.2 µM | Potency [8] 35.6 µM | Potency [9] 56.4 µM
inactive and 63.3 µM (active): Potency [10]
inactive: outcome [1] | Potency [2] | Potency [13] | outcome [4] | Potency [5] | Potency [6] | Potency [11] | Potency [12]

CN(C)c1ccc(O)c2c1C[C@H]1C[C@H]3[C@H](N(C)C)C(=O)C(C(N)=O)=C(O)[C@@]3(O)C(=O)C1=C2O
active: Potency [13] 68.6 µM and 29.8 µM | Potency [5] 54.5 µM and 29.8 µM
inactive: outcome [1] | Potency [2] | Potency [3] | outcome [4] | max activation [14] -2.35% | Potency [15] | outcome [16] | Potency [7] | Potency [8] | Potency [9] | Potency [10] | Potency [11] | Potency [12]

COCCOC(=O)c1ccccc1C(=O)OCCOC
active: Potency [8] 22.6 µM and 25.2 µM | Potency [10] 22.6 µM and 35.6 µM
inactive: outcome [1] | Potency [2] | Potency [3] | outcome [4] | Potency [5] | Potency [7] | Potency [11] | Potency [12]

CCCCCCCC=O
inactive: outcome [1] | Potency [2] | Potency [3] | outcome [4] | Potency [5] | Potency [6] | Potency [7] | Potency [8] | Potency [9] | Potency [10] | Potency [11] | Potency [12]

OCc1ccccc1
active: Potency [8] 35.1 µM
inactive: outcome [1] | Potency [2] | Potency [13] | outcome [4] | Potency [5] | Potency [6] | max activation [14] -0.795% | Potency [15] | outcome [16] | Potency [7] | Potency [10] | Potency [11] | Potency [12]

CC(=O)OC1CC(C)OC(C)O1 (configuration not stated)
70.1 µM (active) and inactive: Potency [8]
inactive: outcome [1] | Potency [2] | Potency [3] | Potency [13] | outcome [4] | Potency [5] | Potency [6] | Potency [7] | Potency [9] | Potency [10] | Potency [11] | Potency [12]

O=S(=O)(O)c1ccccc1
inactive: outcome [1] | Potency [2] | Potency [3] | outcome [4] | Potency [5] | Potency [11]

CCOC(=O)c1ccc(N)cc1
39.9 µM (active) and inactive: Potency [8]
active: Potency [9] 35.6 µM | Potency [10] 12.6 µM
inactive: outcome [1] | Potency [2] | Potency [3] | Potency [13] | outcome [4] | Potency [5] | Potency [6] | max activation [14] -0.927% | Potency [15] | outcome [16] | Potency [7] | Potency [11] | Potency [12]

NC(=S)NNC(N)=S
inactive: outcome [1] | Potency [2] | Potency [3] | Potency [13] | outcome [4] | Potency [6] | Potency [7] | Potency [10] | Potency [11] | Potency [12]
34.7 µM (active) and inactive: Potency [8]
active: Potency [9] 35.6 µM

OC1C(O)C(O)C(O)C(O)C1O (configuration not stated)
inactive: outcome [1] | Potency [2] | Potency [3] | Potency [13] | outcome [4] | Potency [5] | Potency [6] | max activation [14] -0.165% | Potency [15] | outcome [16] | Potency [7] | Potency [8] | Potency [9] | Potency [10] | Potency [11] | Potency [12]

CCCCCCCCCCCC(=O)OC
inactive: outcome [1] | Potency [2] | Potency [3] | Potency [13] | outcome [4] | Potency [5] | Potency [7] | Potency [8] | Potency [9] | Potency [10] | Potency [11] | Potency [12]

CC1(C)NC(=O)NC1=O
active: Potency [10] 35.8 µM
inactive: outcome [1] | Potency [2] | Potency [3] | outcome [4] | Potency [5] | Potency [6] | Potency [7] | Potency [8] | Potency [9] | Potency [11] | Potency [12]

C=CC[N+](C)(C)CC=C
inactive: outcome [1] | Potency [2] | Potency [13] | outcome [4] | Potency [5] | Potency [7] | Potency [9] | Potency [10] | Potency [11] | Potency [12]
56.8 µM (active) and inactive: Potency [8]
54.9 µM (active) and inactive: Potency [6]

CC(=O)OCCOC(C)=O
inactive: outcome [1] | Potency [2] | Potency [3] | Potency [13] | outcome [4] | Potency [5] | Potency [6] | Potency [7] | Potency [8] | Potency [9] | Potency [11] | Potency [12]

CC(O)CC(C)(C)O (configuration not stated)
inactive: outcome [1] | Potency [2] | Potency [13] | outcome [4] | Potency [5] | Potency [6] | Potency [7] | Potency [8] | Potency [9] | Potency [10] | Potency [11] | Potency [12]

COc1ccc(OC)cc1
inactive: outcome [1] | Potency [2] | Potency [3] | Potency [13] | outcome [4] | Potency [5] | Potency [7] | Potency [9] | Potency [11] | Potency [12]
40.7 µM (active) and inactive: Potency [8]

Source: PubChem BioAssay (Tox21)
